Bioassay records from PubChem.
In the library only some 3.5% were active in any assay of this set; here they are far more common.
SARS 3CLpro inh: SARS-CoV 3CLpro protease inhibition; P0C6X7; recombinant SARS-CoV 3CLpro, quenched FRET peptide cleavage; inhibition, % at 6 µM; actives 0.14% (n = 290,000); AID 1706; in the data active means inhibition above about 12%
BoNT-A LC inh2: inhibitors of Botulinum neurotoxin A light chain protease; inhibition, % at 10 µM; multiplex microsphere protease substrate cleavage, flow cytometry; AID 588499; actives 0.17% (n = 360,000); further: plate controls were buffer without enzyme for full effect and enzyme alone for no effect
Autofluor counter: counter-screen for toxin protease inhibitors: compound fluorescence; AID 624483; compound autofluorescence counterscreen, microsphere flow cytometry; hits give high values; fluorescence intensity (no concentration beside the values); actives 3.1% (n = 360,000); in the data active means fluorescence intensity above about 16000; inconclusive means no clear call, values can overlap the other calls
Anthrax LF prot: inhibitors of Bacillus anthracis lethal factor protease. P15917. multiplex microsphere protease cleavage assay, LF. inhibition, % at 10 µM. actives 0.12% (n = 360,000). AID 588501; further: plate controls were buffer without enzyme for full effect and enzyme alone for no effect
BoNT-F LC inh: BoNT F light chain protease inhibition | inhibition, % at 10 µM | Multiplex microsphere protease cleavage assay, flow cytometry | actives 0.22% (n = 360,000); in the data active means inhibition above about 35%, passing the limit was not always enough; inconclusive means no clear call, values can overlap the other calls; further: plate controls were buffer without enzyme for full effect and enzyme alone for no effect
The depositor's hits bear a star; ? = inconclusive; . = no result shown; + = active, no number; ! = a repeat was not active. Unless noted, no stated cut-off is given here; in the data, active means inhibition above about 30%; inconclusive means no clear call, values can overlap the other calls; inactive means below that.

SMILES	SARS 3CLpro inh	BoNT-A LC inh2	Autofluor counter	Anthrax LF prot	BoNT-F LC inh
Cc1cc(C)c(NC(=O)CN2CCN3CCCC3C2)c(C)c1 (configuration not stated)	2	0	21570*!	0	-7
COc1ccccc1NC(=O)C(C)Sc1nccn1C (configuration not stated)	.	1	3002	1	8
O=C(NCC1CCCO1)C1CC(c2ccccc2Cl)=NO1 (configuration not stated)	3	1	21967*	1	1
CCc1nc(C)ccc1OCC(=O)NCCCN(C)C	-1	-2	22619*	-1	-2
COc1ccc(CN2CN=C(Nc3nc4ccccc4s3)NC2)cc1	1	-4	23311*	-2	-5
COC(=O)CC1COc2ccccc2N1C(=O)c1ccc(C(C)(C)C)cc1 (configuration not stated)	0	?	20115*	0	0
CN1C(=O)/C(=C2/C=Cc3ccccc3N2CCCS(=O)(=O)O)SC1=S	6	0	2370	-2	-10
O=C(CNS(=O)(=O)c1ccc(Br)cc1)N1CCOCC1	1	0	22354*	-2	0
Cc1cc(C)c(C(=O)c2ccc(C(=O)N(C(C)C)C(C)C)cc2)c(C)c1	8	-6	22394*	0	-4
Cc1ccc(O)c(C(=O)c2cc(C#N)c(=O)n(-c3c(C)n(C)n(-c4ccccc4)c3=O)c2)c1	-3	-1	16705*	-1	0
NC(=O)c1sc2nnc(-c3ccccc3)c(-c3ccccc3)c2c1N	4	-56	17320*	-44	?
Cc1ccc(/C=c2\sc3nc(-c4cccs4)nn3c2=O)o1	2	1	20038*	-4	3
Cc1ccc(-n2c(N)c(C(=O)N3CCN(C)CC3)sc2=S)cc1	2	-1	21266*	-3	-2
O=C(NCCc1ccccc1)c1cccc(NC(=O)C2CCCCC2)c1	.	0	3405	-13	-6
Cc1cccc(NC(=O)CSc2nnc(-c3ccc(S(=O)(=O)N4CCCC4)cc3)o2)c1	-1	0	11414	-1	-4
COc1ccc(-c2nnn(CC(=O)N(CC(=O)NCCC(C)C)c3ccccc3)n2)cc1OC	-2	3	21028*	3	5
Nc1ccc(S(=O)(=O)Nc2nccc(/C=C/c3cccc([N+](=O)[O-])c3)n2)cc1	.	0	3481	-7	4
CC(NC(=O)c1cccs1)c1ccc2c(c1)OCO2 (configuration not stated)	-8	0	20040*	-1	-1
CN(C)c1ccc(/C=C/c2ccc3c4ccccc4ccc3[n+]2-c2ccccc2)cc1	-3	62*	1663	-62	+
CC1(C(=O)Nc2cccc(C#N)c2)CCN1C(=O)c1ccccc1CCc1ccccc1 (configuration not stated)	.	0	3498	-6	-1
COc1ccc(NC(=O)COc2ccccc2C)cc1S(=O)(=O)N1CCCCC1	.	3	5356	-4	-3
CCOC(=O)C1CCN(C(=O)CCC2CCCC2)CC1	4	1	3236	-7	?
COc1ccccc1CNC(=O)COC(=O)C1CCN(S(=O)(=O)c2ccc(C)c(C)c2)CC1	.	3	?	2	10
CN(Cc1ccccc1)C(=O)CSc1nnc(-c2ccco2)n1-c1ccccc1	-3	-2	19956*	-1	0
COc1nc(Nc2ccc(-c3nc4ccccc4o3)cc2)nc(N2CCOCC2)n1	10	1	4687	1	7
SMILES	SARS 3CLpro inh	BoNT-A LC inh2	Autofluor counter	Anthrax LF prot	BoNT-F LC inh
O=C(O)CCC(=O)OCC1CCCCC1	-1	?	19321*	0	2
CCOc1ccccc1NC(=O)N1CCC(c2nc3ccc(C)cc3[nH]2)CC1	-2	-1	11879	0	-10
Cc1ccc(CC(=O)NCCN2CCOCC2)cc1	-1	2	3023	3	36*
CC1CCCCN1C(=O)NC12CC3CC(CC(C3)C1)C2 (configuration not stated)	8	0	22908*	0	2
CCCC(C)(C)C(=O)N1CCC1(C)C(=O)NS(=O)(=O)c1ccc(Br)cc1 (configuration not stated)	.	0	3506	5	-2
Cc1ccc(Cn2c(N)c(S(=O)(=O)c3cccs3)c3nc4ccccc4nc32)cc1	-12	7	18251*	1	7
COc1ccccc1-[n+]1c(C)cc(/C=C2\Sc3ccccc3N2C)cc1C	2	88*	7146	40*	-2
CN(C)c1ccc2nc3ccc(=O)cc-3sc2c1	.	4	2898	-2	-3
CCCOc1ccc(CN(C(=O)c2cccc(OC)c2)C2CCS(=O)(=O)C2)cc1 (configuration not stated)	0	2	5167	-2	-2
CCc1ccccc1NC(=O)c1cccc(N2C(=O)C3C4CCC(C4)C3C2=O)c1 (configuration not stated)	5	?	23495*	-4	-2
CC(C)(C)c1nc2ccccc2c2nnc(SCC(=O)NCc3ccco3)n12	6	-1	16855*	-1	-1
CCOc1ccccc1NC(=O)Nc1ccsc1C(=O)OC	1	-1	6094	-5	-2
C=Cc1ccc(CN2CCCN(Cc3ccc(Cl)cc3)S2(=O)=O)cc1	3	0	4051	-10	-12
CCCCCCCCC(=O)NNC(=O)c1c(O)c2ccccc2n(CC)c1=O	-3	6	3940	2	39*
Cc1ccc(N2CC(C(=O)Nc3ccc(S(=O)(=O)Nc4nccs4)cc3)CC2=O)cc1C (configuration not stated)	0	-3	3361	1	-15
CC(C(=O)Nc1ccc(C(=O)O)cc1)N1C(=O)c2ccccc2C1=O (configuration not stated)	-2	0	20892*	-2	-2
Cc1ccc(C(=O)OC2CCN(c3ccc([N+](=O)[O-])cc3)CC2)cc1	-2	1	5799	3	8
Cc1cc2n(n1)SC(Nc1cc(Cl)ccc1Cl)N2 (configuration not stated)	3	0	20196*	-6	1
O=C(NCc1ccccc1)C1C2C=CC3(CN(Cc4cccnc4)C(=O)C13)O2 (configuration not stated)	-3	2	19359*	-2	1
COc1ccc(C2=NOC3(CC(=O)N(c4ccc(C)cc4)C3=O)C2)c(OC)c1 (configuration not stated)	2	2	22248*	1	3
O=S(=O)(NCC1CCCO1)c1ccc(S(=O)(=O)N(Cc2ccc(F)cc2)C2CCCCC2)cc1 (configuration not stated)	1	2	21632*	0	5
COc1cc(OC)nc(NC2OC(=O)c3ccccc32)n1 (configuration not stated)	6	-2	16622*	-5	-5
CCCNC(=O)N1CCN(c2nc(C(C)C)c3c(c2C#N)CC(C)(C)OC3)CC1	0	0	5242	-1	-6
CCc1ccc(NC(=O)c2noc3c2CCCCC3)cc1	8	1	10839	-2	-4
C[C@H]1CN([C@@H](C)CO)C(=O)CCCn2cc(nn2)CO[C@@H]1CN(C)C(=O)Nc1cccc2ccccc12	.	0	2944	2	2
COc1ccccc1C(=O)NCc1ccco1	6	1	4247	-9	24
CCn1cc(C(=O)NCc2ccc3c(c2)OCO3)c(=O)c2cc(S(=O)(=O)N(C)C)ccc21	4	1	9237	-2	3
COCCn1c(-c2ccc(Cl)cc2)nc2oc3cc(OC)ccc3c(=O)c2c1=O	3	-1	6669	-4	-8
S=c1nc(Cc2ccc(Cl)cc2)[nH]c2ccccc12	4	0	3395	5	4
